Data from PubChem BioAssay (Tox21).
Results filed as inconclusive are left out. Activity calls are given as the source filed them. Calls come from the whole dose curve; as a rule, active = well fitted inhibition curve with a large enough effect in the repeat runs; inconclusive = weak or mixed curves; inactive = no such curve, though single readings can be large or run the other way.

Each compound was assayed against Cytochrome P450 2D6 (Homo sapiens) (UniProt P10635) (assay: Cytochrome P450 Family 2 Subfamily D Member 6 (CYP2D6) small molecule antagonists: luciferase reporter qHTS assay (AID 1671196; note: nearly all actives have a fitted effect of over 50% in size)). Conditions: P450-Glo CYP2D6 enzyme assay, luciferin luminescence, 1 h; series mostly up to 115 µM.
Summary of the method: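 Luminogenic proluciferin substrate, CYP2D6 enzyme; 10 min RT preincubation with compound, NADPH regeneration system added, 1 h RT. Stop/detection reagent, 20 min RT, luminescence read (RLU). Signal proportional to CYP activity.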
Potency is the fitted concentration of half-maximal effect.

Sequence of Cytochrome P450 2D6 (Homo sapiens) (P10635 whole entry, looked up): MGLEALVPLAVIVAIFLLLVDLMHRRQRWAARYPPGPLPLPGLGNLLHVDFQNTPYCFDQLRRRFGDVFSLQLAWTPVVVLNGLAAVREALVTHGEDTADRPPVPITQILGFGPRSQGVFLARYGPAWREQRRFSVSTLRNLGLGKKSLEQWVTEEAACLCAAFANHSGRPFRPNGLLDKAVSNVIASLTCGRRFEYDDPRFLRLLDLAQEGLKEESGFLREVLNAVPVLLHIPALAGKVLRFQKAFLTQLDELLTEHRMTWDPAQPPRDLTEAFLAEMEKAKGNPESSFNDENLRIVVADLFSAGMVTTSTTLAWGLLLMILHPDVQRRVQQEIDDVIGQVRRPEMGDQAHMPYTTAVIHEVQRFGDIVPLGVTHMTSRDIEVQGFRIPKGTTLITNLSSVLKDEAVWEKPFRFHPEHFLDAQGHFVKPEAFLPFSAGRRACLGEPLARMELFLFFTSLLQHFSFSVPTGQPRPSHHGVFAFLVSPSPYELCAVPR

Compound	Potency
O=c1[nH]c2ccccc2n1CCCN1CCN(C(c2ccccc2)c2ccccc2)CC1	0.692 µM (active)
O=C(Nc1ccc2c(O)c(N=Nc3ccc(N=Nc4ccc(S(=O)(=O)O)cc4)cc3)c(S(=O)(=O)O)cc2c1)c1ccccc1	35.6 µM (active)
O=S(=O)(O)c1ccccc1/C=C/c1ccc(-c2ccc(/C=C/c3ccccc3S(=O)(=O)O)cc2)cc1	inactive
CC1(C)[C@@H](O)CC[C@]2(C)[C@H]3C(=O)C=C4[C@@H]5C[C@@](C)(C(=O)O)CC[C@]5(C)CC[C@@]4(C)[C@]3(C)CC[C@@H]12	inactive
O=C1CCc2cc(OCCCCc3nnnn3C3CCCCC3)ccc2N1	inactive
CCC(CC)(CC(=O)Nc1cccc(/C=C/c2nc(C3CCC3)cs2)c1)C(=O)O	inactive
Cc1cc(-c2ccc(N=Nc3cc(S(=O)(=O)O)c4ccccc4c3N)c(C)c2)ccc1N=Nc1cc(S(=O)(=O)O)c2ccccc2c1N	2.26 µM (active)
C#C[C@]1(OC(C)=O)CC[C@H]2[C@@H]3CCC4=C[C@@H](OC(C)=O)CC[C@@H]4[C@H]3CC[C@@]21C	inactive
Cc1ccc(O)c(O)c1	inactive
Nc1cc(Cl)c(O)c(Cl)c1	15.9 µM (active)
Cc1ccc(O)c(N)c1	35.6 µM (active)
C#CC1(O)CC[C@H]2[C@@H]3CCC4=CCCC[C@@H]4[C@H]3CC[C@@]21C (stereo partly specified)	inactive
CNC(=O)c1ccccc1Sc1ccc2c(/C=C/c3ccccn3)n[nH]c2c1	30.9 µM (active)
CN1CCCCC1CCN1c2ccccc2Sc2ccc(S(C)=O)cc21 (stereo unspecified)	0.0871 µM (active)
C#C[C@]1(OC(C)=O)CC[C@H]2[C@@H]3CCC4=C/C(=N/O)CC[C@@H]4[C@H]3CC[C@@]21CC	27.5 µM (active)
CN1CCN(Cc2cc(-c3ccc4[nH]c(=O)oc4c3)co2)[C@@H](c2ccc(F)cc2)C1	34.3 µM (active)

Compound	Potency
O=C(c1ccc(O)c(O)c1)c1ccc(O)cc1O	3.55 µM (active)
CCC(C)n1ncn(-c2ccc(N3CCN(c4ccc(OC[C@H]5CO[C@](Cn6cncn6)(c6ccc(Cl)cc6Cl)O5)cc4)CC3)cc2)c1=O (stereo partly specified)	inactive
CCOC(=O)c1ccc(C2CCC(NC[C@H](O)COc3ccc(O)c(NS(C)(=O)=O)c3)CC2)cc1 (stereo partly specified)	58.4 µM (active)
CN(C)[C@@H](CCOc1cccc2ccccc12)c1ccccc1	0.871 µM (active)
Cc1cc(C(C#N)c2ccc(Cl)cc2)c(Cl)cc1NC(=O)c1cc(I)cc(I)c1O (stereo unspecified)	inactive
Cc1cc(C)c(/C=C2\C(=O)Nc3ccccc32)[nH]1	inactive
CC(C)=CCNc1ncnc2c1ncn2[C@@H]1O[C@H](CO)[C@@H](O)[C@H]1O	inactive
O=C(O)c1cc(N=Nc2ccc([N+](=O)[O-])cc2)ccc1O	69.7 µM (active)
O=C(/C=C/c1ccc(O)c(O)c1)O[C@@H](C(=O)O)[C@@H](OC(=O)/C=C/c1ccc(O)c(O)c1)C(=O)O	31.7 µM (active)
CCO[C@@H]1O[C@H](C(COCc2ccccc2)OCc2ccccc2)[C@H](OCc2ccccc2)[C@H]1O (stereo partly specified)	38.9 µM (active)
OC12N=C(c3ccccc3)SC1Cc1cc(Cl)ccc12 (stereo unspecified)	39.9 µM (active)
CC(C(=O)O)c1ccc2c(c1)[nH]c1ccc(Cl)cc12 (stereo unspecified)	inactive
COC(=O)C1=C(C)NC(C)=C(C(=O)OCCN2CCN(C(c3ccccc3)c3ccccc3)CC2)C1c1cccc([N+](=O)[O-])c1 (stereo unspecified)	2.75 µM (active)
CCCCN(CCCC)CC(O)c1cc(Cl)cc2c1-c1ccc(Cl)cc1/C2=C/c1ccc(Cl)cc1 (stereo unspecified)	0.49 µM (active)
Cc1cc(C(C)(C)C)cc(C)c1CC1=NCCN1	3.47 µM (active)
